In the library only some 6.3% were active in any assay of this set; here they are far more common.
MPTP inh = inhibitors of mitochondrial permeability transition pore | isolated mouse mitochondria, Ca2+ swelling absorbance, 30 min | inhibition, % at 10 µM | actives 1.4% (n = 360,000) | AID 602449;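 active = inhibition of 50% or more, scaled per plate between neutral and stimulator controls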;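 note: 0% = DMSO wells given calcium and 100% = 1 mM EGTA wells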
tim23-1 inh = inhibits growth of tim23-1 mutant yeast. inhibition, % at 20 µM. actives 1.3% (n = 330,000). S. cerevisiae tim23-1 growth, BacTiter-Glo luminescence, 24 h;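 active = growth inhibition of the mutant yeast at or above 50%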;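 note: temperature-sensitive mutant grown at 25 °C; plate controls were DMSO-treated mutant yeast for no effect and medium wells lacking yeast for full effect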
Mdm2 MdmX PPI = inhibitors of human Mdm2/MdmX interaction; O15151+Q00987; SaOS-2 split-luciferase Mdm2/MdmX complementation, luminescence; inhibition, % at 8 µM; actives 3% (n = 330,000); AID 485346;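 active = inhibition of at least 50% at 8 µM in the primary screen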
tim10-1 inh = inhibits growth of tim10-1 mutant yeast; S. cerevisiae tim10-1 ts strain growth, BacTiter-Glo, 24 h; inhibition, % at 20 µM; actives 2.2% (n = 330,000); AID 463190;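 active = inhibition of at least 40%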;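 note: mutant grown at 25 °C; 0% = DMSO wells with yeast and 100% = wells holding no yeast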
TIM10 inh = growth inhibitors of TIM10 yeast strain | S. cerevisiae TIM10 strain growth, BacTiter-Glo luminescence, 24 h | actives 1.4% (n = 330,000) | inhibition, % at 10 µM | AID 463195;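 active = inhibition of 40% or more at the single tested concentration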;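 note: wild-type TIM10 isogenic control strain grown at permissive 25 °C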
Mdm2-MdmX conf = human Mdm2/MdmX binding inhibition, confirmed; shares compounds with Mdm2 MdmX PPI; luminescent assay; inhibition, % at 8 µM; actives 55% (n = 10,000); AID 489028; in the data active = inhibition above about 40%
FLuc counter = inhibits full-length luciferase, flagging false Mdm2/MdmX hits. shares compounds with Mdm2 MdmX PPI. SaOS-2 full-length luciferase counterscreen, luminescence. inhibition, % at 8 µM. actives 77% (n = 6,200);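 active = mean inhibition at 8 µM reaching about 37%, which flags the compound as non-specific, limit read from the data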;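 note: p53-null SaOS-2 cells with luciferase driven by a doxycycline-inducible promoter; compound on cells about two nights before reading with doxycycline added after day one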
Active calls of the source: *; x = not tested or not shown.

SMILES	MPTP inh	tim23-1 inh	Mdm2 MdmX PPI	tim10-1 inh	TIM10 inh	Mdm2-MdmX conf	FLuc counter
CC[C@H](C)Cc1cn([C@@H](CCCN=C(NC(=O)OC(C)(C)C)NC(=O)OC(C)(C)C)C(=O)NCCCCCCCCCCC(=O)N2CCN(C(=O)OC(C)(C)C)CC2)nn1	-1.3	18.8	65.6*	8.9	2.7	32.5	x
O=C(Nc1nnc(-c2ccc3c(c2)CCCC3)o1)c1ccc(Cl)cc1Cl	-13.5	35.3	50.6*	28.1	18.4	24.6	x
CC(C)OC(=O)c1cc2c(ccn2C)n1CC(=O)N(Cc1ccccc1)c1ccccc1	-3.1	38.5	86.3*	16.2	12.3	53.8*	64.8*
COc1ccc(/C=N/OC/C(O)=C(\C#N)c2nc3ccccc3[nH]2)cc1OC	0.1	0.4	72.9*	5.4	-19.3	24.9	x
Cc1ccc2nc(-c3ccccc3)cn2c1	-0.3	38.6	67.4*	-27.0	19.4	58.0*	32.2
COc1cccc(CNC(=O)[C@@H]2CCCN2C(=O)[C@H]2CCCCN2C(=O)c2cccc(Cl)c2)c1	-0.4	x	x	x	x	x	x
CCOc1ccc2nc(NCCNC(=O)c3cc(OC)c(OC)c(OC)c3)c(C#N)cc2c1	0.3	9.9	2.0	8.1	15.7	x	x
COC(=O)c1cc(-c2ccc(Br)cc2)c2c(=O)n(C)c(=O)n(C)c2n1	1.3	7.0	71.6*	-7.2	-7.5	3.6	x
C[C@@H]1CN([C@H](C)CO)C(=O)c2cc(NC(=O)Nc3cccc4ccccc34)ccc2O[C@H]1CN(C)Cc1ccc(C(F)(F)F)cc1	-0.3	5.8	56.2*	4.8	-3.2	28.9	80.9*
COCc1cc(C)nc(SCC(=O)Nc2cccc(C)c2C)c1C#N	-0.3	1.5	13.8	10.7	-6.8	x	x
CC(C)C[C@H](NC(=O)c1[nH]cnc1C(=O)Nc1ccc(CNC(=O)OC(C)(C)C)cc1)C(=O)OC(C)(C)C	-0.9	4.4	52.5*	16.3	7.5	-8.9	x
O=C(Nc1ccc(Cc2ccc(NC(=O)C3CC3)cc2)cc1)C1CC1	0.3	-2.6	56.9*	-17.1	-6.5	14.7	x
O=C(O)CSc1cccc[n+]1[O-]	-0.3	-5.5	-10.3	7.0	5.1	x	x
CC(C)N(C(=O)[C@H]1C[C@H](CC(=O)NCCCN(C)C)C(=O)N2CCc3c([nH]c4cc(-c5ccco5)ccc34)[C@]12C)C(C)C	4.6	39.4	63.3*	26.1	19.3	23.4	x
Nc1c(C(=O)Nc2ccc(Br)cc2)sc2nc(-c3ccco3)ccc12	1.7	5.5	-1.7	12.8	17.2	x	x
COc1ccc(C2=Nn3c(nnc3-c3cccnc3)SC2)cc1OC	0.5	21.2	51.2*	19.6	10.5	22.5	x
CCN(C(=O)c1ccc(NC(=O)C2CCCCC2C(=O)O)cc1)c1ccccc1 (centres undefined)	-1.3	x	x	x	x	x	x
CSc1ccccc1NC(=O)C1(C)CCN1C(=O)Cc1ccccc1Cl (centres undefined)	0.1	x	x	x	x	x	x
CCCCNC(=O)C1c2ccccc2OCC(=O)N1C1CC1 (centres undefined)	-0.1	x	x	x	x	x	x
O=C(NCc1ccccc1Cl)c1ccc2nc([C@@H]3O[C@H](CO)[C@H](O)[C@H](O)[C@H]3O)[nH]c2c1	-1.9	x	x	x	x	x	x
Cc1onc(-c2ccccc2)c1C(=O)Nc1sc2c(c1C#N)CCC(C)C2 (centres undefined)	7.7	14.0	59.3*	15.7	15.3	54.6*	55.9*
CCN1CCN(C(=O)/C=C/c2ccc(C)o2)CC1	-1.4	-2.8	20.5	-1.8	3.8	x	x
COc1ccc(/C=N/Nc2cc(C)nc(-n3nc(C)cc3C)n2)cc1	11.8	18.7	53.7*	-4.4	25.9	40.2*	51.7*
Cc1ccc2nc(-c3ccccc3)nc(SC(C)C(=O)NCc3cccs3)c2c1 (centres undefined)	x	-0.7	62.9*	-7.3	-3.7	-10.1	x
C[C@@H]1CN([C@H](C)CO)C(=O)CCCn2nncc2CO[C@@H]1CN(C)S(=O)(=O)c1ccccc1	-1.4	x	x	x	x	x	x
SMILES	MPTP inh	tim23-1 inh	Mdm2 MdmX PPI	tim10-1 inh	TIM10 inh	Mdm2-MdmX conf	FLuc counter
Oc1ccccc1Nc1nc(NCc2ccccc2)c2ccccc2n1	11.0	-8.2	83.4*	-22.8	2.4	33.0	x
Oc1ccc(Cn2ccnc2)c2cccnc12	0.9	14.7	3.8	28.6	19.8	x	x
Cc1nc(N2CCN(C(=O)c3cnccn3)CC2)c2c3c(sc2n1)CC(C(C)(C)C)CC3 (centres undefined)	-1.3	16.4	70.1*	22.6	-0.3	33.5	x
Cn1cc(/C=N/n2cnc3scc(-c4ccc(Cl)cc4)c3c2=O)c2ccccc21	1.5	13.0	73.0*	16.6	13.3	62.9*	63.2*
COC(=O)c1ccc(-c2cc(CC3(C(=O)OC)CCN(C(=O)OC(C)(C)C)CC3)on2)cc1	0.5	23.1	4.4	31.5	18.7	x	x
NC(=O)c1ccccc1Nc1nc2nc3ccccc3c(=O)n2cc1Br	x	10.4	73.7*	-2.4	3.1	-4.8	x
COc1cc(CNc2ncnc3c2ncn3[C@H]2CN(Cc3ccccc3)C[C@@H](COC(C)=O)O2)cc(OC)c1OC	-1.0	x	x	x	x	x	x
CC(=O)OCCCNc1cc(Sc2ccc(C)cc2)c2nonc2c1[N+](=O)[O-]	8.0	-8.4	53.9*	-18.7	-3.9	58.6*	67.8*
CCCNC(=O)C1(C)CCCN(C(=O)c2ccc3snnc3c2)C1 (centres undefined)	-1.4	x	x	x	x	x	x
CC1=C(C(=O)N2CCOCC2)CC(CC(=O)NCCCN(C)C)C(=O)N1CCCN1CCCC1=O (centres undefined)	0.2	x	x	x	x	x	x
Cc1ccc(NC(=O)CSc2nc(-c3ccco3)cc(C(F)(F)F)n2)cc1C	48.8	-0.6	43.6	-9.4	-3.7	x	x
Cc1ccc(C)c(C(O)c2ncc(-c3cccc(F)c3)[nH]2)c1 (centres undefined)	0.0	x	x	x	x	x	x
N#CCSc1nc2ccccc2c2nc3ccccc3n12	0.7	32.8	86.8*	35.1	-20.3	62.6*	87.2*
Cn1nc(NC(=O)C(F)(F)F)c2ncc(-c3ccccc3)nc21	-4.3	x	x	x	x	x	x
O=C(NC(Sc1ccc(Cl)cc1)C(=O)O)c1ccccc1 (centres undefined)	0.6	x	x	x	x	x	x
COc1ccc(OC)c(NC(=O)CN(Cc2ccc(F)cc2)C2CCCCC2)c1	2.0	12.8	51.7*	-20.5	15.6	23.3	x
Oc1ccccc1-c1nc(NCc2ccccc2)c2ccccc2n1	2.4	-5.9	56.0*	-7.8	1.7	32.9	x
CC(=O)c1c(-c2ccccc2)[nH]c2ccccc12	1.0	6.3	51.9*	-6.0	-8.4	32.8	x
Cc1ccc(C(=O)c2cc([N+](=O)[O-])ccc2N2CCN(C)CC2)cc1	1.0	3.9	50.3*	12.6	4.6	60.1*	54.6*
COc1ccc(-c2ccc3c(c2)S(=O)(=O)c2cccc(C(=O)NCc4cccc(OC(F)(F)F)c4)c2C3=O)cc1OC	-1.2	8.6	72.8*	1.6	0.7	-3.0	x
CCOc1ccc(-c2cccc(NC(=O)c3ccc(Br)o3)c2)nn1	-0.9	45.9	-21.9	11.7	11.3	x	x
CCc1ccc(CCC(=O)Nc2ncc(Cc3ccccc3Cl)s2)o1	-0.2	2.0	66.4*	12.5	12.5	51.3*	79.6*

Source: PubChem BioAssay (Sanford-Burnham Center for Chemical Genomics)
